# From PubChem BioAssay (EPA / NIEHS)
# Inconclusive results are not listed. Active and inactive are the calls of the source. Rule for the calls, unless noted: active = hit-call score of the fitted dose curve at least 0.9, where 1 is the maximum; inconclusive = response in the unintended direction; inactive = score below 0.9.
# Columns and labels:
# [1] = biological target: T1, Thyroid hormone receptor alpha (Rattus norvegicus) + Thyroid hormone receptor beta (Rattus norvegicus) (UniProt P18113+P63059); test: TOX21_TR_LUC_GH3_Agonist_Followup: Tox21 GH3 Thyroid Hormone Receptor Agonism Luciferase Follow-Up Assay (AID 2283939)
# T1 sequence (P63059 whole entry, looked up): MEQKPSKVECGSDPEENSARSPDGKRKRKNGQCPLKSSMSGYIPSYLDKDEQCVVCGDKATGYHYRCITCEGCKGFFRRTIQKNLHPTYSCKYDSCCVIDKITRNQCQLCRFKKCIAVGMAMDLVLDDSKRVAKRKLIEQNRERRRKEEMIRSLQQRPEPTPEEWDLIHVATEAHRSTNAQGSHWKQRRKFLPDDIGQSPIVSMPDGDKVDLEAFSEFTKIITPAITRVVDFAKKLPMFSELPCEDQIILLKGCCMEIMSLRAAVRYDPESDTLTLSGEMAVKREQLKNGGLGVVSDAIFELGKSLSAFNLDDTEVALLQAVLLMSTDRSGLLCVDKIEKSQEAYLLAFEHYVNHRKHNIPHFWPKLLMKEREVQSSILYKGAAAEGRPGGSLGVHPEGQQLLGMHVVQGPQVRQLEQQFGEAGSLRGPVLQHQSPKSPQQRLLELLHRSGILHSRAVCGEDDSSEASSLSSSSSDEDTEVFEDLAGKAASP
# T1 sequence (P18113 whole entry, looked up): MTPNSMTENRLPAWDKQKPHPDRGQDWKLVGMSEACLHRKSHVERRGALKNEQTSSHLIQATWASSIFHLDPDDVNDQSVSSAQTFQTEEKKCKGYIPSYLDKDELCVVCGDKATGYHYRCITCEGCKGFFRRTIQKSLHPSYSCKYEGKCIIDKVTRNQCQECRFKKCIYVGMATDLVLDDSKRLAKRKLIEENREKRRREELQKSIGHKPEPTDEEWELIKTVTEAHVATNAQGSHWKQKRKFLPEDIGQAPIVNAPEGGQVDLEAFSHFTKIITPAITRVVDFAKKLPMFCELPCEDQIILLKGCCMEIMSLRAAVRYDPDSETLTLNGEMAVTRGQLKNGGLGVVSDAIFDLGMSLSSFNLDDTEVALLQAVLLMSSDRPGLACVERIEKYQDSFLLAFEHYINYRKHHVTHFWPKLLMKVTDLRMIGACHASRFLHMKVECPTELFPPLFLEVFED
# How it was run: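 Rat GH3 cells (1,500/well) in serum-free assay medium, treated with 15-point series, 92 uM to 5 nM final, for 24 h at 37C. Luciferase via ONE-Glo luminescence; gain of signal fitted against DMSO, T3 positive control.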
# THRA (gene 7067) [2] = biological target: THRA (gene 7067) (UniProt P10827); test: TOX21_TRA_COA_Agonist_Followup_ratio: Tox21 Thyroid Hormone Receptor alpha Agonism through Coactivator Recruitment Follow-Up Assay, Ratio (AID 2283948; active = hit-call score of the fitted dose curve at least 0.9, where 1 is the maximum; inactive = score below 0.9)
# Sequence of THRA (gene 7067) (P10827 whole entry, looked up, the tested form may be a part): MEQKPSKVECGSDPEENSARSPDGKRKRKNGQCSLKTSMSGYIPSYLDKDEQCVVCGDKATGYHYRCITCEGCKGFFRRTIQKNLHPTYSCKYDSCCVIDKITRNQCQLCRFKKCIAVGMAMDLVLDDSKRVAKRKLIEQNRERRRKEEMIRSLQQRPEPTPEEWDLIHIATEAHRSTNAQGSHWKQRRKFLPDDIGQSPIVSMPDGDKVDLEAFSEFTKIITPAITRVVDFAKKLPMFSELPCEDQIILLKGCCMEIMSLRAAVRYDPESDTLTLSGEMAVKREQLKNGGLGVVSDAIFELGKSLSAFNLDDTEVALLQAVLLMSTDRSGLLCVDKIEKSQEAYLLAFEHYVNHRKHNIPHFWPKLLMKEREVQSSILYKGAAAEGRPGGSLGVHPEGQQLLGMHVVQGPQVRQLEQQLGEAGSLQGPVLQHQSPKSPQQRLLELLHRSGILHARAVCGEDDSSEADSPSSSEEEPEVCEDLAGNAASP
# How it was run: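 Cell-free TR-FRET: GST-tagged TRα LBD (2.5 nM) with 0.10% BSA and compound, then fluorescein-SRC-2 peptide (200 nM) and Tb-anti-GST antibody (2 nM). Readout 520:495 nm ratio (ex 340 nm), normalized to DMSO (0%) and T3 (100%).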
# THRB (gene 7068) [3] = biological target: THRB (gene 7068) (UniProt P10828); test: TOX21_TRB_BLA_Agonist_Followup_ratio: Tox21 Thyroid Hormone Receptor beta Agonism Beta-lactamase (BLA) Follow-Up Assay, Ratio (AID 2283954)
# Sequence of THRB (gene 7068) (P10828 whole entry, looked up, the tested form may be a part): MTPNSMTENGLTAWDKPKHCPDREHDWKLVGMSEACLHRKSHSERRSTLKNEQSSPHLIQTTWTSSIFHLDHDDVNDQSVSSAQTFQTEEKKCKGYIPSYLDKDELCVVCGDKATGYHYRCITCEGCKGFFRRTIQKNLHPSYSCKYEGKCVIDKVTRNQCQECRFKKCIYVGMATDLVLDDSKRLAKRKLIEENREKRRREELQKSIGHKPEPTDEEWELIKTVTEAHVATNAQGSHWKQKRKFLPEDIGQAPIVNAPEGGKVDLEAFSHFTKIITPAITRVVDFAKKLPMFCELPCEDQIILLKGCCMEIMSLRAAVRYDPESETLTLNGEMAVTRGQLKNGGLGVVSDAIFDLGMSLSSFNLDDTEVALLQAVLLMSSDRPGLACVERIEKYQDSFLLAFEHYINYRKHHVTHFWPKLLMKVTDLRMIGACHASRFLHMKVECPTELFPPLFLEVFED
# How it was run: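 Human TRβ LBD–GAL4 DBD fusion in GeneBLAzer UAS-bla HEK293T cells; 11 concentrations in triplicate, 18 h at 37°C/5% CO2, T3 as agonist control. CCF4-AM substrate 2 h at room temperature; 460:530 nm ratio fitted for gain of signal versus DMSO.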
# [4] = TOX21_TRB_BLA_Agonist_Followup_viability: Viability Assessment in the Tox21 Thyroid Hormone Receptor beta Agonism Beta-lactamase (BLA) Follow-Up Assay (AID 2283956)
# How it was run: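 TRb-bla HEK293T cells (GAL4-DBD/human TRb LBD) in 2% charcoal-stripped FBS medium were exposed 18 h at 37C to 11 concentrations in triplicate. CellTiter-Glo ATP luminescence was read after 30 min at room temperature, with bidirectional fitting against DMSO.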
# THRB (gene 7068) [5] = biological target: THRB (gene 7068) (UniProt P10828); test: TOX21_TRB_COA_Agonist_Followup_ratio: Tox21 Thyroid Hormone Receptor beta Agonism through Coactivator Recruitment Follow-Up Assay, Ratio (AID 2283963; active = hit-call score of the fitted dose curve at least 0.9, where 1 is the maximum; inactive = score below 0.9)
# How it was run: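 Cell-free TR-FRET coactivator recruitment: GST-tagged TRβ LBD (5.0 nM) with 0.10% BSA incubated with compound, then fluorescein-SRC-2 peptide (200 nM) and Tb-anti-GST antibody (2 nM) added. 520:495 nm ratio normalized to DMSO (0%) and T3 (100%).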
# [6] = biological target: Retinoic acid receptor RXR-alpha (Homo sapiens) (UniProt P19793); test: TOX21_TR_RXR_BLA_Agonist_Followup_ratio: Tox21 Thyroid Hormone Receptor beta Retinoid X Receptor alpha (RXRa) Agonism Beta-lactamase (BLA) Follow-Up Assay, Ratio (AID 2283968)
# Sequence of Retinoic acid receptor RXR-alpha (Homo sapiens) (P19793 whole entry, looked up, the tested form may be a part): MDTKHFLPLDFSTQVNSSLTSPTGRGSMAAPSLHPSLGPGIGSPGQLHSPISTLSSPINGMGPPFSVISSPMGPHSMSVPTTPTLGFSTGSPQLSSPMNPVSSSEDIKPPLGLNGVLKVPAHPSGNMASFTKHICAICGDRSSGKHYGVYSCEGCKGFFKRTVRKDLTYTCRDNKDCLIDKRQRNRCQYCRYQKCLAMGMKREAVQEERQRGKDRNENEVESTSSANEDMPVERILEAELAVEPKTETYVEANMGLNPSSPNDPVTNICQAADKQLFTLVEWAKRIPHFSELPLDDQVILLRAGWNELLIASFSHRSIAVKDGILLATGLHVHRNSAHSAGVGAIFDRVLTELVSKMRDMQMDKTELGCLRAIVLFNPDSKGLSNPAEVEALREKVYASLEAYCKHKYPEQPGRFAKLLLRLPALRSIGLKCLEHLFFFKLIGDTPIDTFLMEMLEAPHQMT
# How it was run: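 This follow-up tests whether responses seen in the TR GH3 luciferase agonist screen are specific, using a GAL4-driven beta-lactamase reporter for RXRa in HEK293T cells. Compound exposure lasts 16 h; signal is the cleaved/uncleaved substrate ratio.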
# [7] = TOX21_TR_RXR_BLA_Agonist_Followup_viability: Viability Assessment in the Tox21 Thyroid Hormone Receptor beta Retinoid X Receptor alpha (RXRa) Agonism Beta-lactamase (BLA) Follow-Up Assay (AID 2283970)
# How it was run: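 In qHTS format, RXRa-bla HEK293T cells (2,500/well) received compound for 16h. ATP content was then measured with CellTiter-Glo, and responses were fitted bidirectionally relative to DMSO controls.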
# PGR (gene 5241) [8] = biological target: PGR (gene 5241) (UniProt P06401); test: TOX21_PR_BLA_Followup_Antagonist_ratio: Tox21 HEK293 Progesterone Receptor (PR) Antagonism Beta-lactamase Follow-Up Assay, Ratio (AID 2283934);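 note: PR-UAS-bla HEK293T cells stimulated with 1 nM R5020 agonist for 16 hr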
# Sequence of PGR (gene 5241) (P06401 whole entry, looked up): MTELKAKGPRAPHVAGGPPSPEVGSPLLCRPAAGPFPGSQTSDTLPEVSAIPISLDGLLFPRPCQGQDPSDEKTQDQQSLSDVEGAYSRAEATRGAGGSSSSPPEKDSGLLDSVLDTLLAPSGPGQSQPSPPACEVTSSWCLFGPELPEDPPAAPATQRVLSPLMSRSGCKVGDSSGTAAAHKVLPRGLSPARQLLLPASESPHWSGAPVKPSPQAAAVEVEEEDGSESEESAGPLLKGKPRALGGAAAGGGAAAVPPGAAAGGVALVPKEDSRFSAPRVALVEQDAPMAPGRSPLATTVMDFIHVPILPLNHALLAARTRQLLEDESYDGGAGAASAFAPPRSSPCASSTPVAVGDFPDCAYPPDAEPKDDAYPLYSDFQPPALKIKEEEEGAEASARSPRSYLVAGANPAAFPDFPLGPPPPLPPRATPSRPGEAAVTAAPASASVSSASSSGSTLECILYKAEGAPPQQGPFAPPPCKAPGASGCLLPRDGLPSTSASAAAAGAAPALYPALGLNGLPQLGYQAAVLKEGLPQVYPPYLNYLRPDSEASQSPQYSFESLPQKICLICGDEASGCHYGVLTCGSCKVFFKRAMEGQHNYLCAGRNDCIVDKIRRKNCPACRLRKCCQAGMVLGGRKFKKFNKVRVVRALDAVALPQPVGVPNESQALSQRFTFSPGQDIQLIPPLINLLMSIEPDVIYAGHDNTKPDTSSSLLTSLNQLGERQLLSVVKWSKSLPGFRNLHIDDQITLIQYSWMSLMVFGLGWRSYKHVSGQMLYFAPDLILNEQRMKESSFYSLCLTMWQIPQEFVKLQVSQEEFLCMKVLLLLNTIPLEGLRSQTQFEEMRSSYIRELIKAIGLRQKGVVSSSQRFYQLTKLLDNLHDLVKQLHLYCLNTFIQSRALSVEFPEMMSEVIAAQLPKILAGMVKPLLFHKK
# How it was run: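 Antagonist mode used 1 nM R5020 (final) as agonist on a beta-lactamase reporter line in HEK293T cells. Activity was taken from the substrate cleavage ratio after 16 hr exposure.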
# [9] = TOX21_PR_BLA_Followup_Agonist_viability: Viability Assessment in the Tox21 HEK293 Progesterone Receptor (PR) Agonism Beta-lactamase Follow-Up Assay (AID 2283935);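 note: signal loss means lower viability so actives are cytotoxic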
# How it was run: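 Multiplexed viability counter-screen: ATP-coupled luciferase signal measured after 30 min at room temperature, following 16 hr compound treatment of PR-UAS-bla HEK293T cells grown in charcoal-stripped serum.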
# [10] = TOX21_PR_BLA_Followup_Antagonist_viability: Viability Assessment in the Tox21 HEK293 Progesterone Receptor (PR) Antagonism Beta-lactamase Follow-Up Assay (AID 2283936);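 note: hits lower the luminescence signal meaning cytotoxicity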
# How it was run: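 PR-UAS-bla HEK293T cells (3,000/well, 2% charcoal-stripped FBS) given compound plus R5020 agonist, 16 h at 37C. CellTiter-Glo added after bla read, 30 min at room temperature; luminescence loss indicates cytotoxicity.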
# PGR (gene 5241) [11] = biological target: PGR (gene 5241) (UniProt P06401); test: TOX21_PR_LUC_Followup_Agonist: Tox21 HEK293 Progesterone Receptor (PR) Agonism Luciferase Follow-Up Assay (AID 2283937; active = hit-call score of the fitted dose curve at least 0.9, where 1 is the maximum; inactive = score below 0.9)
# How it was run: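 Agonist mode: reporter cells carrying PR-A and luciferase are treated 16 h with test compounds at 37C. Luciferase induction is measured by luminescence and fitted upward against DMSO.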
# PGR (gene 5241) [12] = biological target: PGR (gene 5241) (UniProt P06401); test: TOX21_PR_LUC_Followup_Antagonist: Tox21 HEK293 Progesterone Receptor (PR) Antagonism Luciferase Follow-Up Assay (AID 2283938);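 note: curve fitted upward as signal gain over DMSO baseline despite antagonist label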
# How it was run: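 HEK293-PR-A-luc cells, 3,000/well, preincubated 5 h at 37C before compound addition in DMSO; 16 h compound exposure at 37C. ONE-Glo luciferase luminescence read after 30 min at room temperature, fitted relative to DMSO baseline.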
# [13] = TOX21_PR_LUC_Followup_Antagonist_viability: Viability Assessment in the Tox21 HEK293 Progesterone Receptor (PR) Antagonism Luciferase Follow-Up Assay (AID 2283940)
# How it was run: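 Cellular ATP, measured with luciferase-coupled CellTiter-Glo, served as the viability endpoint after HEK293-PR-A-luc cells were exposed to test compounds for 16 h at 37C.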
# [14] = TOX21_PR_LUC_Followup_Agonist_viability: Viability Assessment in the Tox21 HEK293 Progesterone Receptor (PR) Agonism Luciferase Follow-Up Assay (AID 2283941);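 note: loss of signal means cytotoxicity so actives lower viability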
# How it was run: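 Luminescent ATP quantitation (CellTiter-Glo) serves as the read-out; a drop flags cytotoxic compounds. Cells are HEK293-PR-A-luc grown in 10% charcoal-stripped FBS, plated 3,000/well, and exposed to compound for 16 h.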
# THRB (gene 7068) [15] = biological target: THRB (gene 7068) (UniProt P10828); test: TOX21_TRB_BLA_Antagonist_Followup_ratio: Tox21 Thyroid Hormone Receptor beta Antagonism Beta-lactamase (BLA) Follow-Up Assay, Ratio (AID 2283958)
# How it was run: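 In this antagonist-mode follow-up, a stably integrated GAL4-TRβ LBD fusion drives a UAS-beta-lactamase reporter in HEK293T cells. Loss of ratio signal relative to DMSO after 18 h treatment indicates activity; parallel CellTiter-Glo flags cytotoxicity.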
# [16] = TOX21_TRB_BLA_Antagonist_Followup_viability: Viability Assessment in the Tox21 Thyroid Hormone Receptor beta Antagonism Beta-lactamase (BLA) Follow-Up Assay (AID 2283961)
# How it was run: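 HEK293T cells with GAL4-human TRβ LBD and UAS-bla reporter, 3,000 cells/well in 2% charcoal-stripped FBS medium; 11-point concentrations in triplicate, 18 h at 37C. Viability from ATP by CellTiter-Glo luminescence, 30 min RT, same plates.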
# THRB (gene 7068) [17] = biological target: THRB (gene 7068) (UniProt P10828); test: TOX21_TRB_COA_Antagonist_Followup_ratio: Tox21 Thyroid Hormone Receptor beta Antagonism through Coactivator Recruitment Follow-Up Assay, Ratio (AID 2283967)
# How it was run: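 Test compound was incubated with 5.0 nM GST-TRβ LBD in 0.10% BSA. Then 200 nM fluorescein-SRC-2 peptide and 2 nM terbium anti-GST antibody were added. TR-FRET (520:495 nm) was measured and normalized to DMSO and T3 controls.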
# [18] = biological target: Retinoic acid receptor RXR-alpha (Homo sapiens) (UniProt P19793); test: TOX21_TR_RXR_BLA_Antagonist_Followup_ratio: Tox21 Thyroid Hormone Receptor beta Retinoid X Receptor alpha (RXRa) Antagonism Beta-lactamase (BLA) Follow-Up Assay, Ratio (AID 2283972)
# How it was run: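 RXRa-UAS-bla HEK293T cells, 2,500/well in phenol red-free DMEM with 2% charcoal-stripped FBS, 5 h attachment, then compounds (11 concentrations, triplicate) for 16 h at 37C; FRET-B/GCCF4-AM substrate 2 h RT; 460:530 nm ratio, loss of signal vs DMSO.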
# [19] = biological target: T1, Thyroid hormone receptor alpha (Rattus norvegicus) + Thyroid hormone receptor beta (Rattus norvegicus); test: TOX21_TR_LUC_GH3_Antagonist_Followup: Tox21 GH3 Thyroid Hormone Receptor Antagonism Luciferase Follow-Up Assay (AID 2283942)
# How it was run: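 Confirmatory qHTS, antagonist mode: T3 (1.0 nM final) + test cpd, 15 conc, 92 uM–5nM final, GH3 rat pituitary line, 24 h, 37C. Luc reporter, RLU vs DMSO.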
# THRA (gene 7067) [20] = biological target: THRA (gene 7067) (UniProt P10827); test: TOX21_TRA_COA_Antagonist_Followup_ratio: Tox21 Thyroid Hormone Receptor alpha Antagonism through Coactivator Recruitment Follow-Up Assay, Ratio (AID 2283953)
# How it was run: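 This follow-up to the GH3 luciferase screen checks specificity in a cell-free format. It measures SRC-2 coactivator peptide binding to TRα LBD by TR-FRET and scores loss of ratio signal relative to DMSO.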
compound,measurement,setting,value
C[N+]1(C)CCCCC1,outcome,[1],inactive
same,outcome,THRA (gene 7067) [2],inactive
same,outcome,THRB (gene 7068) [3],inactive
same,outcome,[4],inactive
same,outcome,THRB (gene 7068) [5],inactive
same,outcome,[6],inactive
same,outcome,[7],inactive
CCC(=O)Nc1ccc(Cl)c(Cl)c1,outcome,PGR (gene 5241) [8],inactive
same,outcome,[9],inactive
same,outcome,[10],inactive
same,outcome,PGR (gene 5241) [11],inactive
same,outcome,PGR (gene 5241) [12],inactive
same,outcome,[13],inactive
same,outcome,[14],inactive
CON=C(C(=O)OC)c1ccccc1CON=C(C)c1cccc(C(F)(F)F)c1,outcome,THRB (gene 7068) [15],inactive
same,outcome,[16],inactive
same,outcome,THRB (gene 7068) [17],inactive
same,outcome,[18],inactive
CCOP(=S)(OCC)Oc1ccc([N+](=O)[O-])cc1,AC50,PGR (gene 5241) [8],3.78 µM (active)
same,outcome,[9],inactive
same,outcome,[10],inactive
same,AC50,PGR (gene 5241) [12],4.86 µM (active)
same,outcome,[13],inactive
C=C(C)[C@H]1Cc2c(ccc3c2O[C@@H]2COc4cc(OC)c(OC)cc4[C@@H]2C3=O)O1,AC50,[19],5.29 µM (active)
same,AC50,THRB (gene 7068) [15],1.52 µM (active)
same,AC50,[16],6.16 µM (active)
same,outcome,THRB (gene 7068) [17],inactive
same,outcome,[18],inactive
CSC1=N[C@@](C)(c2ccccc2)C(=O)N1Nc1ccccc1,outcome,[19],inactive
same,outcome,THRA (gene 7067) [20],inactive
same,outcome,THRB (gene 7068) [15],inactive
same,outcome,[16],inactive
same,outcome,THRB (gene 7068) [17],inactive
same,outcome,[18],inactive
